This passage reports binding signal results from paper PMC10812921, “Transcriptional Coactivator BOB1 (OBF1, OCA-B) Modulates the Specificity of DNA Recognition by the POU-Domain Factors OCT1 and OCT2 in a Monomeric Configuration”.

For the experiment, the target named is T1, POU2 (OCT2 POU domain);BOB1 (OBF1, OCA-B) (human;human, UniProt P09086;Q16633 175-386;1-256, |).
T1 sequence 1: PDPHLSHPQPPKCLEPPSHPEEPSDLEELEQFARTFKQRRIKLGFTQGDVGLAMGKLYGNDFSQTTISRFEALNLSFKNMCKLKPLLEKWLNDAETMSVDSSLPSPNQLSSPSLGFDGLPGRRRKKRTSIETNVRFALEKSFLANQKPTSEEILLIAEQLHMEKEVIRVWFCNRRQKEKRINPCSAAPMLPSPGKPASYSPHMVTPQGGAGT
T1 sequence 2: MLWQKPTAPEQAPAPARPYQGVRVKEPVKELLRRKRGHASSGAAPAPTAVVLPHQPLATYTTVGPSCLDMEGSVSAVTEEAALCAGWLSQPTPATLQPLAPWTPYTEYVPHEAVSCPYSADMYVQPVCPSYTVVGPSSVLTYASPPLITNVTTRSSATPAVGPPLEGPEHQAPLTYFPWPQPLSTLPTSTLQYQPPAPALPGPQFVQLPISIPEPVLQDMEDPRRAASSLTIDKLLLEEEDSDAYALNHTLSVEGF
Description: EMSA-SELEX-seq; with BOB1 (ternary complex band); 20 mM Tris-HCl pH 7.6, 140 mM NaCl, 10% glycerol, 0.5 mM EDTA, 0.05% Triton X-100, 0.1 mg/mL BSA, 0.1 mg/mL poly(dI-dC), 5 mM DTT, room temperature, 20 min; high values mean tight binding. Particulars: protein: recombinant;recombinant; copies: 1;1; dsDNA, one strand shown. The method in brief:
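Binding preference means the percentage of sequenced 8-mers matching a motif pattern. Tagged POU-domain proteins (30 ng), expressed in E. coli BL21, purified under denaturing conditions and renatured, were mixed with 300 ng of a PCR-amplified double-stranded random 35-nt library, with or without 28 ng coactivator protein, for 20 min at RT in 20 μL Tris–HCl pH 7.6 binding buffer. Selection was repeated over four rounds of excising complex bands from native 6% PAGE, eluting and PCR amplification, followed by Illumina sequencing.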
A general note: In EMSA bound probe runs differently from free probe, usually more slowly.
With ATTTCAAC, the binding signal was 0.0429 % of ANNNNAAN 8-mers.
With AATACAAT, the binding signal is 0.0982 % of ANNNNAAN 8-mers.
In the case of ACTTTAAT it was 0.066 % of ANNNNAAN 8-mers.
In the case of AACTCAAC, the binding signal is 0.0182 % of ANNNNAAN 8-mers.
For the sequence ATCATAAA, the binding signal was 0.0586 % of ANNNNAAN 8-mers.
As for ATACGAAC, the binding signal is 0.0347 % of ANNNNAAN 8-mers.
Turning to AATCTAAC, the binding signal is 0.0272 % of ANNNNAAN 8-mers.
As for AACACAAA, the binding signal is 0.0438 % of ANNNNAAN 8-mers.
ATCGTAAC: the binding signal is 0.0322 % of ANNNNAAN 8-mers.
The value for ATGGTAAC was 0.0429 % of ANNNNAAN 8-mers.
For the sequence ATCAAAAA, the binding signal is 0.0636 % of ANNNNAAN 8-mers.
In the case of AGGGTAAC it was 0.0322 % of ANNNNAAN 8-mers; in that of AGAGAAAA, 0.0504 % of ANNNNAAN 8-mers.
In the case of ATGGGAAA, the binding signal was 0.0784 % of ANNNNAAN 8-mers.
Turning to ACTCTAAC, the binding signal was 0.0182 % of ANNNNAAN 8-mers.
Regarding AAACAAAA, the binding signal was 0.14 % of ANNNNAAN 8-mers.
Consider ATAGCAAC, for which the binding signal is 0.0405 % of ANNNNAAN 8-mers.
In the case of AAGTGAAG it was 0.0454 % of ANNNNAAN 8-mers; in that of ATTTCAAT, 0.142 % of ANNNNAAN 8-mers; in that of AAGAAAAG, 0.0652 % of ANNNNAAN 8-mers.
For the sequence ACAGAAAT, the binding signal is 0.0504 % of ANNNNAAN 8-mers.
Turning to AAGGTAAC, the binding signal is 0.0322 % of ANNNNAAN 8-mers.
With AGGGCAAT, the binding signal is 0.0611 % of ANNNNAAN 8-mers.
ATGCAAAC: the binding signal was 1.27 % of ANNNNAAN 8-mers.
The value for AGATAAAA was 0.0462 % of ANNNNAAN 8-mers; that for AACGGAAT was 0.0627 % of ANNNNAAN 8-mers; that for AGGGTAAA was 0.0966 % of ANNNNAAN 8-mers.
The value for AACATAAA was 0.0627 % of ANNNNAAN 8-mers; that for AATCGAAC was 0.0512 % of ANNNNAAN 8-mers.
As for ACAAAAAT, the binding signal was 0.0768 % of ANNNNAAN 8-mers.
Regarding ATAGTAAG, the binding signal was 0.0619 % of ANNNNAAN 8-mers.
With ATACAAAT, the binding signal was 0.498 % of ANNNNAAN 8-mers.
As to AGAGTAAG, the binding signal is 0.0297 % of ANNNNAAN 8-mers.
As for ATGGAAAG, the binding signal was 0.129 % of ANNNNAAN 8-mers.
On to ACTGGAAC, for which the binding signal is 0.0206 % of ANNNNAAN 8-mers.
As for ATTTCAAG, the binding signal was 0.0561 % of ANNNNAAN 8-mers.
The value for AGAAGAAG was 0.0454 % of ANNNNAAN 8-mers.
As to AGGTGAAG, the binding signal was 0.0471 % of ANNNNAAN 8-mers.
ATCCGAAG: the binding signal is 0.0338 % of ANNNNAAN 8-mers.
